From PubChem
Shown are actives, neighbours in structure and some others; about 22% of the full set was active somewhere.
Shiga inhibitor: A qHTS for Small Molecule Inhibitors of Shiga Toxin | Vero cells, Shiga toxin protein synthesis inhibition reporter | 290,000 compounds, 9.2% hits | inhibition, % at 38.7 µM | AID 2315, 2010; in the data active = inhibition mostly above about 28%, no sharp cut-off; inactive = mostly below about 43%; note: 0% is about no effect
Pf growth 48h: Primary qHTS for delayed death inhibitors of the malarial parasite plastid, 48 hour incubation. P. falciparum luciferase growth in erythrocytes, 48 h. 310,000 compounds, 5.9% hits. Potency, µM (doses to about 28.7 µM), inactives show top-dose activity change, negative = inhibition, usual class: inhibitors. AID 504832, 2011; note: potency is the fitted concentration of half-maximal effect; % is set by controls: 0 for no effect and ±100 for the full control effect
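Erythrocytes infected with P. falciparum carrying an integrated firefly luciferase reporter (2% hematocrit, 0.1% parasitemia final) were exposed to compounds in RPMI 1640 with 0.5% Albumax at 37 C, 5% CO2. Growth inhibition was scored as reduced luminescence.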
LmPK inh: qHTS Assay for Inhibitors of Leishmania Mexicana Pyruvate Kinase (LmPK) | Q27686 | purified LmPK, Kinase-Glo ATP luminescence, 1 h | Potency, µM (highest dose often 57.5 µM), for inactives: top-dose activity change, negative = inhibition, usual class: inhibitors | 290,000 compounds, 0.37% hits; note: potency is the fitted concentration of half-maximal effect; % is set by controls: 0 for no effect and ±100 for the full control effect
Target sequence (Q27686 whole entry, looked up): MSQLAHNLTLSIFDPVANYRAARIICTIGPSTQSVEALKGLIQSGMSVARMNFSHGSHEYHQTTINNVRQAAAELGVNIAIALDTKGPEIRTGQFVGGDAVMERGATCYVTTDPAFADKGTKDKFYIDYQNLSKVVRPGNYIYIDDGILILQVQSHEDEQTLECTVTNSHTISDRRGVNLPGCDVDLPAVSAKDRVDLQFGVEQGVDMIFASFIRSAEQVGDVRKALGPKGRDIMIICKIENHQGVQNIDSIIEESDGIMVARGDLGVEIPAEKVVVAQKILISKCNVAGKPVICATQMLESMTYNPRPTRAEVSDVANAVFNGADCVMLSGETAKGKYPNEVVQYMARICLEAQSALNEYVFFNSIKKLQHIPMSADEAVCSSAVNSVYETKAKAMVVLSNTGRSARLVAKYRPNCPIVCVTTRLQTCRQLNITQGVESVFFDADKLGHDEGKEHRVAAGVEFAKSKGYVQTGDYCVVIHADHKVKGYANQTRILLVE
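ATP generated from ADP (0.1 mM) and PEP (0.5 mM) by 0.1 nM LmPK over 1 h at room temperature (pH 7.2 imidazole buffer) was detected by coupled luciferase luminescence. Values were normalized to uninhibited and no-enzyme wells.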
Cycloheximide cs: Cycloheximide Counterscreen for Small Molecule Inhibitors of Shiga Toxin; cell reporter, cycloheximide protein synthesis inhibition counterscreen; max response, %; 300,000 compounds, 12% hits; in the data active = max response mostly above about 13%, no sharp cut-off; inactive = mostly below about 14%; note: read at 38.3 µM for the half of the compounds with a filed dose; 0% is about no effect
Pf growth 96h: Primary qHTS for delayed death inhibitors of the malarial parasite plastid, 96 hour incubation; P. falciparum luciferase reporter growth, 96 h; Potency, µM (doses to about 28.7 µM), inactives show at the top dose activity change, negative = inhibition, hits mostly inhibitors; 320,000 compounds, 6.9% hits; AID 504834, 2011; note: potency is the fitted concentration of half-maximal effect; % is set by controls: 0 for no effect and ±100 for the full control effect
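Delayed-death screen, second-generation endpoint: infected erythrocytes, 2% hematocrit, 0.05% parasitemia final; 96 hours at 37 C, 5% CO2; luciferase detection reagent; luminescence decrease equals reduced growth.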
* hit, by the source's call; i = inactive; ? = inconclusive; nt = no result shown; + = active, no number; [ ] = remark or other dose. Unless noted, calls come from the whole dose curve; as a rule, active = well fitted inhibition curve with a large enough effect; inconclusive = small, poorly fitted or top-dose-only effect, or another doubt; inactive = no such curve, though single readings can be large or run the other way.

SMILES	Shiga inhibitor	Pf growth 48h	LmPK inh	Cycloheximide cs	Pf growth 96h
CCC(c1nnnn1Cc1ccccc1)N1CCN(C(=O)c2ccco2)CC1 (centres undefined)	-22	-22%	1%	1	2%
CNC(=S)Nc1cccc(C(C)=O)c1	15	14%	4%	2	19%
CC(C)N1CCc2c(sc(NC(=O)c3ccc(S(=O)(=O)N(C)CC4CCCO4)cc3)c2C(N)=O)C1 (centres undefined)	-9	?	-2%	-1	?
COc1ccc(NC(=O)COC(=O)CNC(=O)c2cccs2)cc1Cl	nt	5%	nt	nt	-9%
CCc1ccc(N2CCN(C(=O)N3CCOCC3)CC2)cc1	-8	8%	-1%	-3	38%[5.75 µM]
Cc1ccc(C)c2[nH]c(=O)c(CCNC(=O)c3ccc(S(=O)(=O)N4CCCC4)cc3)cc12	33	12µM*	1%	-1	?
COc1ccc(S(=O)(=O)N2CCC(C(=O)NC3CC3)CC2)cc1	-9	9.3µM*	-3%	8	15%
CC(=O)C1C(=O)c2c(cccc2[N+](=O)[O-])C1=Nc1ccccc1C (centres undefined)	26	nt	1%	15	0.0037µM*
CCOc1ccccc1C(=O)NCC(=O)NNC(=O)c1cccc(S(=O)(=O)Nc2ccc(OC)cc2)c1	nt	-23%	nt	nt	-3%
COc1cc(-c2ccc(NC(=O)NC3CC3)c(OC)c2)ccc1NC(=O)NC1CC1	23	?	0%	11	?
O=C(NNS(=O)(=O)c1ccc(F)cc1)c1ccc(O)cc1	-10	-5%	0%	-1	10µM*
CSc1nc(N)nc(SCC(=O)Nc2ccc(Cl)cc2)c1C#N	43*	-8%	6%	20*	-13%
COc1cc(C(=O)c2ccccc2)c(OC)cc1C(=O)Nc1ccc(O)cc1	-19	-26%	-4%	-3	6%
O=C(O)c1cc(O)ccc1N=Nc1ccccc1	22	-8%	1%	1	-2%
O=C(CCS(=O)(=O)c1cc2c(cc1Cl)NC(=O)CO2)NCc1ccc(F)cc1	-4	9%	2%	-2	?
Cc1ccc(CN(Cc2ccccc2)C(=S)NCC(=O)NCc2cccnc2)o1	-7	12µM*	-12%	12	-5%
O=C(Nc1ccc(Cl)cc1)c1ccc(OCC2CCCO2)cc1 (centres undefined)	95*	196%	7%	42*	i
Cc1cccc(CSc2nnc(-c3ccccn3)n2N)c1	36	33%	4%	18*	?
CCc1ccc(Nc2nc(C)cc(C)c2C(N)=O)cc1	nt	0%	-2%	1	-7%
COc1cccc(C2/C(=C(\O)c3ccc4c(c3)OCCO4)C(=O)C(=O)N2Cc2cccnc2)c1 (centres undefined)	4	4%	-2%	9	2%
Cc1ccc(N/N=C(\C#N)C(=N)N2CCOCC2)cc1	+	98%	-1%	56*	151%
COc1ccccc1CNC(=O)CSc1nn2c(=O)c(C(C)(C)C)nnc2s1	13	2.9µM*	-5%	-6	?
COc1ccc2oc(=Nc3cccc(F)c3)c(C(N)=O)cc2c1	73*	4%	0%	34*	11%
Cc1nc(-c2ccc(C(=O)N3CCOCC3)cc2)cs1	48	45%	-10%	32*	14%
CC(OC(=O)CCc1nc2ccccc2c(=O)[nH]1)C(=O)c1ccc(Br)cc1 (centres undefined)	0	7%	-3%	-4	37%
SMILES	Shiga inhibitor	Pf growth 48h	LmPK inh	Cycloheximide cs	Pf growth 96h
C[C@H](NC(N)=O)C(=O)Nc1ccc2c(c1)OCO2	3	55%	1%	23*	95%
N/C(=N\OC(=O)c1ccc(OCC(F)(F)F)nc1)c1ccc(Cl)cc1	-4	-37%	-2%	-1	?
COc1cccc(CN(c2ccc3c(c2)CCC3)S(=O)(=O)c2ccc(-n3cnnn3)c(OC)c2)c1	-6	?	4%	-3	?
O=C(O)c1cccc(NC(=S)NC(=O)c2ccc(-c3ccccc3)cc2)c1	143*	43%	0%	46*	70%
O=C(CN1CCCCCC1)N/N=C/c1cccc(Cl)c1	-3	11%	-1%	27	6%
CCOC(=O)CNC(=O)C(CC(C)C)NC(=O)C1CCCCC1 (centres undefined)	5	nt	1%	-4	?
c1ccc(-n2ccnc2)cc1	10	37%	-7%	-2	9%
CCN(CC)S(=O)(=O)c1cccc(C(=O)N2CCCc3ccccc32)c1	38*	-12%	-6%	21*	-30%
Cc1cccc(NC(=O)c2c([N+](=O)[O-])cnn2C)c1	nt	-2%	-3%	4	-29%
Cc1cccc(C(=O)NC(C)C(=O)NC(c2nc3ccccc3[nH]2)C(C)C)c1 (centres undefined)	nt	-11%	nt	nt	34%
Clc1ccc(NCc2ccsc2)cc1	27*	37%	-6%	13*	0%
Cn1cccc1/C=N/NC(=O)Cc1cccs1	49*	42%	-3%	11	22%
CCN(CC)C(=O)C1CCCN(c2ccccc2[N+](=O)[O-])C1 (centres undefined)	22	?	4%	4	40%
Cc1nc(-c2ccccc2)cs1	-16	nt	6%	2	7%
COc1cc(CN2CCN(c3cccc(C)c3C)CC2)cc(Br)c1O	14	4.1µM*	-1%	-3	nt
CC1(C)CC(=O)C(C(O)c2ccccc2)C(C)(C)N1 (centres undefined)	-18	17%	4%	1	19%
Cc1ccc(N2C(=O)C(F)(F)C2c2ccccc2)cc1 (centres undefined)	26	-10%	3%	-1	0%
O=C(CCS(=O)(=O)c1ccc(F)cc1)N1CCN(c2ccccc2)CC1	nt	107%	nt	nt	150%
CC1CCN(C(=O)COC(=O)Cc2c[nH]c3ccccc23)CC1	20	?	7%	12	-15%
O=C(NCc1ccccc1Cl)C1=CC=CN2CCS(=O)(=O)N=C12	nt	-9%	nt	nt	-17%
COC(=O)C1=C(C)NC2=C(C(=O)CCC2)C1c1coc2ccccc2c1=O (centres undefined)	-7	?	1%	0	86%
COc1cccc(OCCN2CCN(c3ncnc4c3cnn4-c3ccccc3)CC2)c1	31	12µM*	4%	18*	9.3µM*
Cc1cc(NC(=O)c2ccco2)c(=O)n(Cc2cccc(C(F)(F)F)c2)c1	15	-7%	-2%	-1	5%
CC(NS(=O)(=O)c1ccc2c(c1)CC(C)N2C(=O)C1CC1)c1ccccc1 (centres undefined)	-2	-1%	-1%	-1	7%
CCOC(=O)C/C(C)=N/NC(=O)c1cccs1	71*	99%	1%	22*	170%
CCOC(=O)c1ccccc1NC(=O)c1cc2ccccc2o1	65	-24%	9%	6	-18%
